Measured values from PubChem BioAssay AID1823 (The Scripps Research Institute Molecular Screening Center, 2009).
Screen size: about 16,000 compounds; about 70 (0.4%) were called active. The sample as a whole holds a higher share of actives than the screen did. Values without a mark were called inactive. Rule as the data show it: active = inhibition above about 75%; inactive = the rest.

Assay: counter-screen for Nox1 inhibitors: inhibitors of luminol chemiluminescence (AID 1823)
Conditions: HRP/luminol/H2O2 chemiluminescence counterscreen; at 6.7 µM; stronger effect = higher value

SMILES | inhibition
CSc1n[nH]c(=O)n1-c1cccc(C(F)(F)F)c1 | 1.69%
O=C(Cn1nnc2ccccc21)NCCSCc1ccco1 | -2.68%
N#Cc1sccc1Br | 0.55%
O=c1[nH]cc(Br)c(=O)[nH]1 | -0.43%
NS(=O)(=O)c1cccc(NC(=O)c2ccccc2)c1 | -5.88%
CC(C)[C@H]1COC(c2cccc(C3=N[C@@H](C(C)C)CO3)n2)=N1 | -2.9%
CC1(C)CCc2cc(-c3ccnc(SCC(=O)c4ccccc4)n3)ccc2O1 | -4.62%
COCn1nnc2ccccc21 | 0.3%
Cc1noc(C)c1C(=O)N1CCOCC1 | -1.15%
FC(F)(F)c1cccc(-n2c(-c3ccncc3)n[nH]c2=S)c1 | 97.8% (active)
O=S(=O)(c1ccccc1)c1cc(C(F)(F)F)cc(C(F)(F)F)c1 | -1.49%
CC(=O)NC(Cc1c[nH]c2ccccc12)C(=O)O (configuration not stated) | -1.35%
COc1ccc(Cc2nnc(SC)[nH]c2=O)cc1 | 1.75%
CCCS(=O)(=O)c1csc(C(=O)OC)c1N/N=C/c1cccs1 | 1.56%
NS(=O)(=O)c1ccc(Oc2c(Cl)cccc2[N+](=O)[O-])cc1 | -4.5%
COc1ccccc1NC(=O)c1ccc(C#Cc2ccccc2)o1 | 0.37%

SMILES | inhibition
CCCCN1Cc2c(nc3cc(-c4ccccc4)[nH]n3c2=O)C1=O | 5.15%
N#Cc1ccc(Oc2ccc(Cl)cc2)c([N+](=O)[O-])c1 | -1.59%
O=C(O)CC(CC(=O)N1CCOCC1)c1ccccc1 (configuration not stated) | -4.82%
O=C(O)CC(CC(=O)Oc1ccccc1N1CCCCC1)c1ccccc1 (configuration not stated) | -1.25%
CSc1cccc(NC(=O)C(=O)NCCc2ccccn2)c1 | 3.62%
O=C(c1ccc(Oc2ccc(Cl)cc2)c([N+](=O)[O-])c1)N1CCCC1 | 2.31%
Cn1cccc1-c1n[nH]c(=S)n1-c1ccc(Cl)cc1Cl | 2.46%
Cn1c(=O)c(C#N)cn(-c2ccccc2)c1=O | -4.85%
O=C(NNC(=S)Nc1ccc(S(=O)(=O)N2CCCCC2)cc1)c1ccncc1 | 12.6%
CC(C)(C)NC(=O)[C@@H]1C[C@@H]2CCCC[C@@H]2CN1C(=O)c1ccno1 | -0.12%
N#CCSc1ccc2ccccc2c1 | -1.43%
CC1CN(c2ccc(NC(=S)NCc3cccs3)cc2)CC(C)O1 (configuration not stated) | -35.2%
COc1cc(OC)nc(S(C)(=O)=O)n1 | -4.97%
N#C/C(=C\c1ccsc1Sc1ccc(Cl)cc1)S(=O)(=O)c1ccc(Cl)cc1 | 2.56%
N#CNC(N)=Nc1cc(Cl)ccc1Cl | -0.88%
COCCCN/C(SCc1c(F)cccc1Cl)=C(\C#N)C(N)=O | 1.37%
